Laboratory results as given in PubChem BioAssay (NCATS).
Inconclusive results are not listed. Calls of active or inactive are those of the source. Unless noted, the call rests on the fitted dose curve; in most records, active means well fitted curve in the direction sought with a large enough effect; inconclusive means small, poorly fitted or top-dose-only effect, or another doubt; inactive means no such curve, though single readings can be large; an effect the other way counts as inactive or inconclusive.

Legend:
[1] = Cell Viability - BJ (AID 421; calls by dose curve;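 further: potency means the concentration at half of the fitted maximal effect; cells exposed to compound for 40 hours at 37 °C before readout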); details: BJ fibroblast viability, qHTS
Method in brief: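 Normal human BJ foreskin fibroblasts, 1500/well in complete medium, treated 40 hr at 37 °C. Cellular ATP by CellTiter-Glo luminescence; normalized to DMSO and 100 uM tamoxifen, AC50 from Hill fit.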

[2] = Cell Viability - Jurkat (AID 426;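 active means dose-dependent loss of cell ATP signal giving a full or clear fitted curve, ranked by lower potency value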; further: potency means the concentration at half of the fitted maximal effect); details: qHTS
Method in brief: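 Cytotoxicity was scored as loss of cellular ATP, measured by luciferase-based luminescence, in Jurkat clone E6-1 cells after 40 h compound treatment; tamoxifen and doxorubicin served as positive controls.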

[3] = Cell Viability - Hek293 (AID 427;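 active means compounds whose dose-response curve shows a full or clear partial loss of cell viability, called from curve shape rather than a numeric limit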;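 further: potency means the concentration at half of the fitted maximal effect; cells exposed to compound for 40 hours at 37 °C before reading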); details: qHTS
Method in brief: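 HEK293 cells in complete medium were exposed to compound for 40 hr at 37 °C, then cellular ATP was read by CellTiter-Glo luminescence. Data were normalized to DMSO (basal) and 100 uM tamoxifen (100% inhibition), and AC50 came from Hill fits.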

[4] = Cell Viability - HepG2 (AID 433; calls by dose curve;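 further: potency means the concentration at half of the fitted maximal effect; potency for ATP loss meaning cytotoxicity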); details: qHTS
Method in brief: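 Read-out is luciferase-based quantitation of cellular ATP as a measure of viable HepG2 cells after 40 h treatment at 37 °C. Signal decrease is scaled between DMSO-only and 100 uM tamoxifen controls, with AC50 fitted by the Hill equation.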

[5] = Cell Viability - MRC5 (AID 434; calls by dose curve;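 further: potency means the concentration at half of the fitted maximal effect; potency reflects cytotoxicity seen as loss of intracellular ATP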); details: MRC5 lung fibroblast viability, qHTS
Method in brief: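 AC50 values come from Hill-equation fits of intracellular ATP loss, measured by CellTiter-Glo luminescence. Normal lung fibroblasts (MRC5) had 40 hr compound treatment at 37 C, normalized between DMSO and 100 uM tamoxifen.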

[6] = Cell Viability - SK-N-SH (AID 435; calls by dose curve;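 further: potency means the concentration at half of the fitted maximal effect; compound exposure lasted 40 h at 37 °C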); details: SK-N-SH neuroblastoma cell viability qHTS
Method in brief: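 Luminescent ATP signal served as the viability read-out after 40 hours of compound treatment of human neuroblastoma SK-N-SH cells. Concentration-response data, scaled between DMSO and 100 uM tamoxifen, gave AC50 values by standard Hill modeling.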

[7] = Cell Viability - HUV-EC-C (AID 542); details: HUV-EC-C endothelial cell viability, qHTS; series mostly up to 92.2 µM; further: on the % scale 0 is the no-effect control and ±100 the full control effect; nearly all actives have a fitted effect of over 35% in size
Method in brief: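 Concentration-dependent ATP loss in HUV-EC-C cells is the measure. Exposure lasts 40 hr at 37 °C; luminescence follows CellTiter-Glo addition, and Hill fits give AC50.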

[8] = Cellular Toxicity (caspase-3) HepG2 (AID 654); details: HepG2 caspase-3 activation, luminescence, 0% = DMSO only, 100% = tamoxifen; series mostly up to 92.2 µM;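 further: cells exposed to compound for 16 hours before reading; 0% = DMSO alone and 100% = caspase signal from 100 µM tamoxifen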
Method in brief: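 Concentration-response AC50 values reflect caspase-3/7 induction in HepG2 cells after 16 hours of compound exposure, quantified by luminescence from liberated aminoluciferin and referenced to 100 uM tamoxifen as full stimulation.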

[9] = Cellular Toxicity (caspase-3) SK-N-SH (AID 661); details: SK-N-SH caspase-3 activation, qHTS; series mostly up to 91.7 µM
Method in brief: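 Apoptosis readout in SK-N-SH neuroblastoma: Caspase-Glo 3/7 luminescence following 16 hr treatment in complete culture medium. Normalization used DMSO and 10 uM staurosporine controls.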

[10] = Cellular Toxicity (caspase-3) N2a (AID 665); details: N2a cells, luminescence, normalized: DMSO 0%, 10 µM staurosporine 100%; series mostly up to 92.2 µM;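 further: compound exposure lasted 16 h at 37 °C before readout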
Method in brief: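 Concentration-response qHTS: compound-induced caspase-3/7 luminescence in N2a cells (16 h, 37 °C), relative to DMSO and 10 uM staurosporine controls; AC50 obtained using the standard Hill equation.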

[11] = Cellular Toxicity (caspase-3) NIH 3T3 (AID 666); details: NIH 3T3 caspase-3 activation, apoptosis/toxicity; series mostly up to 92.2 µM;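 further: caspase signal read after 16 h compound exposure; 0% = DMSO basal and 100% = 100 µM tamoxifen stimulation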
Method in brief: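 Activity: caspase-3/7 induction, NIH 3T3 cells, 16 hr treatment at 37°C, luminescent Caspase-Glo detection; AC50 via Hill equation.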

[12] = Cellular Toxicity (caspase-3) Renal Proximal Tubule (AID 667); details: renal proximal tubule cells; series mostly up to 91.7 µM;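 further: cells exposed to compound for 16 hours at 37 °C before detection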
Method in brief: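 AC50 derived by standard Hill fit of concentration-response data, normalized between DMSO basal and 10 uM staurosporine as 100% stimulation. Cells: primary rat kidney proximal tubule, 16 h treatment at 37 °C.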

[13] = MultiTox-Fluor Cytotoxicity Assay - LYMP1-003 - Dead Cells (AID 961); details: LYMP1-003 lymphoblastoid cells, dead-cell protease fluorescence; series mostly up to 92.2 µM;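 further: 0% = DMSO and 100% = tetraoctylammonium bromide; nearly all actives have a fitted effect of over 70% in size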
Method in brief: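 LYMP1-003 human lymphoblastoid cells (2500/well) exposed to compound 16 h at 37 C in complete medium; dead-cell protease read with bis-AAF-R110 fluorescence (Ex/Em 485/520) after 60 min at room temperature. Normalized to DMSO and 15 uM tetraoctylammonium bromide; AC50 from Hill fit.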

[14] = Cell Viability - LYMP2-007 (AID 979); details: LYMP2-007 lymphoblastoid cell viability; series mostly up to 92.2 µM;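 further: cells exposed to compound for 24 h before reading; 0% = DMSO only and the negative end = 92 µM tetraoctylammonium bromide; nearly all actives have a fitted effect of over 60% in size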
Method in brief: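 Measured via luciferase-based ATP quantitation: lymphoblastoid cells, 24 hr compound exposure at 37 C, AC50 from Hill fits.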

[15] = Cell Viability - LYMP1-002 - Assay at 24 hr (AID 993); details: LYMP1-002 lymphoblastoid cells viability; series mostly up to 92.2 µM; further: on the % scale 0 is the no-effect control and ±100 the full control effect
Method in brief: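 Viability was judged from intracellular ATP using a luciferase read-out, following a 24-hour compound incubation at 37 C of lymphoblastoid cells seeded at 2500 per well. Concentration-response data were fitted to the Hill equation for AC50.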

[16] = qHTS Assay for Identification of Small Molecule Inducers of Hypoxia Response (AID 2120; active means well fitted curve in the direction sought with a large enough effect in the signal ratio, with a control signal flat, not every such curve was filed as active; the % refers to the signal ratio; further: 0% is about no effect); details: hypoxia response reporter cells, beta-lactamase ratio readout; series mostly up to 104 µM
Method in brief: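 HRE-bla ME-180, 2500 cells/well, 0.5% dialyzed FBS medium; cpd titration, 17 h 37 degrees C; CCF4 2.5 h RT; Ex 405, Em 460/530 ratio -> %Activity, AC50.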

[17] = target: Peroxisome proliferator-activated receptor alpha (Homo sapiens) (UniProt Q07869); assay: qHTS assay for small molecule agonists of the peroxisome proliferator-activated receptor alpha (PPARalpha) signaling pathway (AID 651778); details: PathHunter PPARalpha complementation, chemiluminescence, 6 h; stronger effect = higher value; further: % of control where 0% means no effect
Sequence of Peroxisome proliferator-activated receptor alpha (Homo sapiens) (Q07869 whole entry, looked up): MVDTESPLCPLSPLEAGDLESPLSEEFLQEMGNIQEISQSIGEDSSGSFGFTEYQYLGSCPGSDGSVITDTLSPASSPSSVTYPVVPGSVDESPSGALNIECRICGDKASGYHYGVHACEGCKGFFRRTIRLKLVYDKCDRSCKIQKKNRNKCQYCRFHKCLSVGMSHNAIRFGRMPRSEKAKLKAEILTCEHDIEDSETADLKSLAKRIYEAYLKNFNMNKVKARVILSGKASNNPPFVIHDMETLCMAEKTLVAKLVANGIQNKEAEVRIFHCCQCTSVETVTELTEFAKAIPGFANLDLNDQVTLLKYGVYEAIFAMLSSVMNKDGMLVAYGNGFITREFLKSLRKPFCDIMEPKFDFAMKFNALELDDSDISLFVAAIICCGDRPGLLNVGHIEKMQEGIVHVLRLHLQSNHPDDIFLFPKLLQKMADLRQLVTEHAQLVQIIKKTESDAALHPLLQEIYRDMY
Method in brief: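 Chemiluminescence from complemented enzyme reported PPARalpha activation in cells after 6 hr of compound treatment at 37 C. The detection reagent was incubated for 60 min at room temperature, and compounds were scored as agonists.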

[18] = qHTS assay for small molecule agonists of the antioxidant response element (ARE) signaling pathway measured by Nrf2-dependant transcriptional activity - cell viability counter screen (AID 720653; active means well fitted curve in the direction sought with a large enough effect in the repeat runs; an effect the other way counts as inactive or inconclusive; further: on the % scale 0 is the no-effect control and ±100 the full control effect); details: ARE-bla HepG2 viability, CellTiter-Glo ATP luminescence, 16 h; stronger effect = lower value
Method in brief: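 Cytotoxicity counter screen: intracellular ATP quantified by CellTiter-Glo luminescence in the same ARE-bla HepG2 plates, after 16 h compound exposure and a 2 h beta-lactamase substrate step.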

[19] = qHTS assay for cell viability of HEK293 cells (AID 743288); details: ATP luminescence (CellTiter-Glo), 18 h, stronger effect = lower value; further: on the % scale 0 is the no-effect control and ±100 the full control effect; nearly all actives have a fitted effect of over 50% in size
Method in brief: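 Viable-cell counts were inferred from luciferase-based ATP content in HEK293 cells seeded at 2,000/well, pre-incubated ≥5 h, then dosed with DMSO-solubilised compounds for 18 h at 37 C.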

[20] = qHTS assay for cell viability of the p53RE-bla HCT-116 cell line (AID 743292); details: p53RE-bla HCT-116 viability, ATP luminescence, 16 h; series mostly up to 95 µM; further: on the % scale 0 is the no-effect control and ±100 the full control effect; nearly all actives have a fitted effect of over 55% in size
Method in brief: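 Viability of compound-treated p53RE-bla HCT-116 cells is taken from ATP-dependent luciferase luminescence. Treatment lasts 16 h at 37 C after a 5 h settling period; detection follows 30 min at room temperature.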

Cc1ccc([N+](=O)[O-])cc1
inactive: Potency [1] > 92 µM | Potency [2] > 92 µM | Potency [3] > 92 µM | Potency [4] > 92 µM | Potency [5] > 92 µM | Potency [6] > 92 µM | Potency [7] | outcome [8] | Potency [9] | outcome [10] | Potency [11] | outcome [12] | Potency [13] | Potency [14] | Potency [15] | Potency [16] | max response [17] -0.114% | max response [18] -6.34% | max response [19] 0.535% | Potency [20]

Cl/C=C/Cl
inactive: Potency [1] > 92 µM | Potency [2] > 92 µM | Potency [3] > 92 µM | Potency [4] > 92 µM | Potency [5] > 92 µM | Potency [6] > 92 µM | Potency [7] | outcome [8] | Potency [9] | outcome [10] | Potency [11] | outcome [12] | Potency [13] | Potency [14] | Potency [15] | Potency [16] | max response [17] -4.81% | max response [18] 1.77% | max response [19] -15.8% | Potency [20]

CN(C)c1ccccc1
inactive: Potency [1] > 92 µM | Potency [2] > 92 µM | Potency [3] > 92 µM | Potency [4] > 92 µM | Potency [5] > 92 µM | Potency [6] > 92 µM | Potency [7] | outcome [8] | Potency [9] | outcome [10] | Potency [11] | outcome [12] | Potency [13] | Potency [14] | Potency [15] | Potency [16] | max response [17] -1.79% | max response [18] 12.1% | max response [19] 0.461% | Potency [20]

O=[N+]([O-])c1ccccc1-c1ccccc1
inactive: Potency [1] > 92 µM | Potency [2] > 92 µM | Potency [3] > 92 µM | Potency [4] > 92 µM | Potency [5] > 92 µM | Potency [6] > 92 µM | Potency [7] | outcome [8] | Potency [9] | outcome [10] | Potency [11] | outcome [12] | Potency [13] | Potency [14] | Potency [15] | Potency [16] | max response [17] -6.56% | max response [18] 1.78% | max response [19] 0.829% | Potency [20]

Clc1ccc(C(Cl)(Cl)Cl)cc1Cl
inactive: Potency [1] > 92 µM | Potency [2] > 92 µM | Potency [3] > 92 µM | Potency [4] > 92 µM | Potency [5] > 92 µM | Potency [6] > 92 µM | Potency [7] | outcome [8] | Potency [9] | outcome [10] | Potency [11] | outcome [12] | Potency [13] | Potency [14] | Potency [15] | Potency [16] | max response [17] 1.82% | max response [18] -18% | max response [19] 4.98% | Potency [20]

ClC(Cl)c1ccccc1
inactive: Potency [1] > 92 µM | Potency [2] > 92 µM | Potency [3] > 92 µM | Potency [4] > 92 µM | Potency [5] > 92 µM | Potency [6] > 92 µM | Potency [7] | outcome [8] | Potency [9] | outcome [10] | Potency [11] | outcome [12] | Potency [13] | Potency [14] | Potency [15] | Potency [16] | max response [17] -0.698% | max response [18] -0.372% | max response [19] -9.22% | Potency [20]

Cc1cccc(C)c1N
inactive: Potency [1] > 92 µM | Potency [2] > 92 µM | Potency [3] > 92 µM | Potency [4] > 92 µM | Potency [5] > 92 µM | Potency [6] > 92 µM | Potency [7] | outcome [8] | Potency [9] | outcome [10] | Potency [11] | outcome [12] | Potency [13] | Potency [14] | Potency [15] | Potency [16] | max response [17] 1.61% | max response [18] 4.9% | max response [19] -2.34% | Potency [20]

Oc1cccc(Cl)c1
inactive: Potency [1] > 92 µM | Potency [2] > 92 µM | Potency [3] > 92 µM | Potency [4] > 92 µM | Potency [5] > 92 µM | Potency [6] > 92 µM | Potency [7] | outcome [8] | Potency [9] | outcome [10] | Potency [11] | outcome [12] | Potency [13] | Potency [14] | Potency [15] | Potency [16] | max response [17] 16.7% | max response [18] -6.82% | max response [19] 0.616% | Potency [20]

ClCc1ccccc1
inactive: Potency [1] > 92 µM | Potency [2] > 92 µM | Potency [3] > 92 µM | Potency [4] > 92 µM | Potency [5] > 92 µM | Potency [6] > 92 µM | Potency [7] | outcome [8] | Potency [9] | outcome [10] | Potency [11] | outcome [12] | Potency [13] | Potency [14] | Potency [15] | Potency [16] | max response [17] 3.28% | max response [18] 16.1% | max response [19] -10.4% | Potency [20]

Cc1cc(Cl)ccc1O
inactive: Potency [1] > 92 µM | Potency [2] > 92 µM | Potency [3] > 92 µM | Potency [4] > 92 µM | Potency [5] > 92 µM | Potency [6] > 92 µM | Potency [7] | outcome [8] | Potency [9] | outcome [10] | Potency [11] | outcome [12] | Potency [13] | Potency [14] | Potency [15] | Potency [16] | max response [17] -3.66% | max response [18] 10.4% | max response [19] -5.93% | Potency [20]

Nc1cccc(Cl)c1
inactive: Potency [1] > 92 µM | Potency [2] > 92 µM | Potency [3] > 92 µM | Potency [4] > 92 µM | Potency [5] > 92 µM | Potency [6] > 92 µM | Potency [7] | outcome [8] | Potency [9] | outcome [10] | Potency [11] | outcome [12] | Potency [13] | Potency [14] | Potency [15] | Potency [16] | max response [17] 0.632% | max response [18] 2.22% | max response [19] -8.5% | Potency [20]
